Assay outcomes deposited in PubChem BioAssay by National Center for Advancing Translational Sciences (NCATS).
Sm TGR block: qHTS Assay for the Inhibitors of Schistosoma Mansoni Peroxiredoxins; Schistosoma mansoni thioredoxin glutathione reductase (TGR), Q962Y6; 360,000 compounds, 3% hits; Potency, µM (highest dose often 114 µM), inactives show at the top dose activity change, negative = inhibition, actives largely listed as inhibitors; AID 485364, 2010; purified TGR, DTNB reduction, TNB absorbance 405 nm; note: nearly all actives have a fitted effect of over 60% in size
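Kinetic colorimetric format: TGR-catalysed, NADPH-driven DTNB reduction monitored via TNB absorbance. Enzyme dispensed at 20 nM; compound exposure 15 min at room temperature before reaction start.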
AmpC inh no detg: qHTS Inhibitors of AmpC Beta-Lactamase (assay without detergent) | Potency, µM (top dose mostly 57.1 µM), without a hit: top-dose activity change, negative = inhibition, actives largely listed as inhibitors | AmpC nitrocefin hydrolysis, absorbance 480 nm, 0.0001% Triton | 330,000 compounds, 0.52% hits | AID 485341, 2010 | P00811;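 note: plate controls were no compound for no effect and no enzyme for full effect; nearly all actives have a fitted effect of over 20% in size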
Target sequence (P00811 whole entry, looked up): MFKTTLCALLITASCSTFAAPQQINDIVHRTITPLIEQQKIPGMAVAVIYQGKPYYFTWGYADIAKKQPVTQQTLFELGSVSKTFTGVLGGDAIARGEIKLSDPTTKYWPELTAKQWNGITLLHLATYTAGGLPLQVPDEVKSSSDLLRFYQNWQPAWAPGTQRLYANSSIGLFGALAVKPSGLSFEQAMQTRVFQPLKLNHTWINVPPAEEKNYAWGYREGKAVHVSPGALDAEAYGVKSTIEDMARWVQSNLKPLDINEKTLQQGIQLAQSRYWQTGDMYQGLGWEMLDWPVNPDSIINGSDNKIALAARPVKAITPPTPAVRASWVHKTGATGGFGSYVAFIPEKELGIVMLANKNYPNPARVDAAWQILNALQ
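AmpC (5.3 nM in the dispensed reagent) in 20 mM phosphate pH 7.0 with 0.01% (detergent screen) or 0.0001% Triton X-100 was preincubated with compounds for 15 min at room temperature. Nitrocefin was then added from an 800 uM solution, and hydrolysis was followed at 480 nm.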
FMDV antiviral: High Throughput Screening for Foot and Mouth Disease Virus Antivirals; FMDV antiviral cell-based qHTS; 410,000 compounds, 1.2% hits; Potency, µM (top dose mostly 57.9 µM), without a hit: at the highest dose activity change, negative = inhibition, most hits filed as inhibitors; calls by dose curve; tested in HEK293T cells; note: read-out not given here; nearly all actives have a fitted effect of over 45% in size
AMA1 RON2 block: qHTS for Inhibitors of AMA1-RON; Towards Development of Antimalarial Drug Lead: Primary Screen. Plasmodium falciparum AMA1 (3D7) - RON2 peptide interaction. AlphaScreen AMA1-biotinylated RON2 peptide binding. Potency, µM (titrated, usually from 58.2 µM), without a hit: at the highest dose activity change, negative = inhibition, most hits filed as inhibitors. 360,000 compounds, 0.2% hits. AID 720542, 2013;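 note: 0% = vehicle wells and -100% = peptide control; nearly all actives have a fitted effect of over 45% in size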
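AMA1 (3D7) with his tag at 25 nM final met compounds first, then biotinylated RON2 peptide at 25 nM; detection used donor plus acceptor beads, 10 µg/mL apiece, read by AlphaScreen after 30 min at room temperature.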
AmpC inh detg: qHTS Inhibitors of AmpC Beta-Lactamase (assay with detergent) | Potency, µM (highest dose often 114 µM), without a hit: at the highest dose activity change, negative = inhibition, usual class: inhibitors | 370,000 compounds, 0.041% hits | AmpC hydrolysis of nitrocefin, absorbance 480 nm, 0.01% Triton | P00811;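 note: 0% = no-compound wells and -100% = no-enzyme wells; nearly all actives have a fitted effect of over 25% in size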
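AmpC (5.3 nM in the dispensed reagent) in 20 mM phosphate pH 7.0 with 0.01% (detergent screen) or 0.0001% Triton X-100 was preincubated with compounds for 15 min at room temperature. Nitrocefin was then added from an 800 uM solution, and hydrolysis was followed at 480 nm.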
Starred values were filed as active, the others as inactive; [ ] = another dose, or the depositor's remark. An excerpt weighted towards active compounds, which were near 4.1% of everything screened. Unless noted, calls come from the whole dose curve; as a rule, active = well fitted curve in the direction sought with a large enough effect; inconclusive = small, poorly fitted or top-dose-only effect, or another doubt; inactive = no such curve, though single readings can be large; an effect the other way counts as inactive or inconclusive. Unless noted, % is set by controls: 0 for no effect and ±100 for the full control effect; potency is the fitted concentration of half-maximal effect.

What do the screens show for `O=C(COc1ccccc1Cl)Nc1ccc(N2CCCC2)cc1`?
Sm TGR block: -25%; AmpC inh no detg: 176%; FMDV antiviral: -13%; AMA1 RON2 block: -13%; AmpC inh detg: -1%

What do the screens show for `Cc1ccc(S(=O)(=O)CCC(=O)N2CCN(c3ccc(Cl)cc3)CC2)cc1`?
Sm TGR block: 13µM*; AmpC inh no detg: 57%; FMDV antiviral: inconclusive; AMA1 RON2 block: -15%; AmpC inh detg: 3%

Results for N#CC(c1ccc(Cl)cc1)N1CCOCC1 (stereo not given) ?
Sm TGR block: -5%; AmpC inh no detg: -9%; FMDV antiviral: -5%; AMA1 RON2 block: 1%; AmpC inh detg: -7%

Results for COC(=O)c1ccc(Cn2c(SCc3ccccc3F)nc3ccncc32)cc1 ?
Sm TGR block: -10%; FMDV antiviral: -4%; AmpC inh detg: -3%

What do the screens show for `CCOC(=O)C(C)CC(C)C(=O)N1CCOCCOCCN(C(=O)C(C)CC(C)C(=O)OCC)CCOCC1` (stereo not given)?
Sm TGR block: -4%; AmpC inh no detg: 120%; FMDV antiviral: -2%; AMA1 RON2 block: -11%; AmpC inh detg: -8%

What do the screens show for `COCCCNC(=O)/C(C#N)=C/c1c(N2CCN(c3cccc(Cl)c3)CC2)nc2c(C)cccn2c1=O`?
Sm TGR block: 5%; AmpC inh no detg: 10%; FMDV antiviral: -21%; AMA1 RON2 block: -10%; AmpC inh detg: 3%

How did c1cnc(N2CCN(c3nc4ccccc4n4cnnc34)CC2)nc1 do in these assays?
Sm TGR block: 13%; AmpC inh no detg: -5%; FMDV antiviral: 9%; AMA1 RON2 block: 17%; AmpC inh detg: -2%

Results for CC1CCN(S(=O)(=O)c2ccc(NC(=O)c3cccs3)cc2)CC1 ?
Sm TGR block: 11%; AmpC inh no detg: 28µM*; FMDV antiviral: -8%; AMA1 RON2 block: -2%; AmpC inh detg: inconclusive

Results for NC(=O)c1c(NC(NC(=O)c2ccco2)C(=O)c2ccc(Cl)cc2)sc2c1CCCC2 (stereo not given) ?
Sm TGR block: 32µM*; AmpC inh no detg: -8%; AMA1 RON2 block: 0%; AmpC inh detg: -11%

How did COc1cc(OC)c(OC)cc1CN1CCN(c2ccc(F)cc2)CC1 do in these assays?
Sm TGR block: 3%; AmpC inh no detg: 0%; FMDV antiviral: -20%; AMA1 RON2 block: -23%; AmpC inh detg: 3%

What do the screens show for `CCc1ccccc1NC(=O)CCS(=O)(=O)c1ccc(OC)cc1`?
Sm TGR block: 14µM*; AmpC inh no detg: -7%; FMDV antiviral: 0%; AMA1 RON2 block: 1%; AmpC inh detg: -4%

Results for [O-][n+]1onc2c1CCC(=N/O)/C2=N\Nc1ccccc1 ?
Sm TGR block: 18µM*; AmpC inh no detg: -54%; AmpC inh detg: -5%

What do the screens show for `CCCCCc1nc2c(c(=O)c3ccccc3n2C)c(=O)n1C1CCCCCC1`?
Sm TGR block: 2%; AmpC inh no detg: -19%; FMDV antiviral: 32µM*; AMA1 RON2 block: -4%; AmpC inh detg: -1%

How did COc1ccccc1N1CCN(C(=O)c2ccc(CS(=O)(=O)c3ccccc3OC)o2)CC1 do in these assays?
Sm TGR block: 28µM*; AmpC inh no detg: 121%; FMDV antiviral: inconclusive; AMA1 RON2 block: 29%; AmpC inh detg: -12%

What do the screens show for `O=C(NC(=S)Nc1ccc(N2CCOCC2)cc1)c1ccc(Cl)cc1`?
Sm TGR block: -1%; AmpC inh no detg: -20%; FMDV antiviral: inconclusive; AMA1 RON2 block: 23%; AmpC inh detg: 3%

What do the screens show for `CCN(CC)Cc1c(O)ccc2c(-c3ccccc3)cc(=O)oc12`?
Sm TGR block: -36%; AmpC inh no detg: -18%; FMDV antiviral: -30%; AMA1 RON2 block: 12%; AmpC inh detg: inconclusive

How did CN(C)c1ccc(C=C2C=C(c3ccccc3)OC2=O)cc1 do in these assays?
FMDV antiviral: 28%; AMA1 RON2 block: 8.9µM*

How did O=[N+]([O-])c1ccc(Nc2c3ccccc3nc3ccccc23)cc1 do in these assays?
Sm TGR block: 7%; AmpC inh no detg: -32%; FMDV antiviral: -23%; AMA1 RON2 block: inconclusive; AmpC inh detg: inconclusive

Results for O=C(O)Cc1sc(-c2cccnc2)nc1-c1ccc(Br)cc1 ?
Sm TGR block: 22µM*; AmpC inh no detg: -28%; FMDV antiviral: 5%; AMA1 RON2 block: 16%; AmpC inh detg: inconclusive

What do the screens show for `Cc1cc(Nc2ccccc2Cl)n2nc(-c3ccco3)nc2n1`?
Sm TGR block: inconclusive; FMDV antiviral: -23%; AmpC inh detg: 1%

What do the screens show for `CC1(C)CC2(C)OC(=N)C1(C#N)C2(C#N)C#N` (stereo not given)?
Sm TGR block: 13µM*; AmpC inh no detg: 5%; FMDV antiviral: 22µM*; AMA1 RON2 block: -12%; AmpC inh detg: 0%

What do the screens show for `C/C(=N\NC(=O)c1ccccc1NC(=O)c1ccc(Cl)cc1)c1ccncc1`?
Sm TGR block: -4%; AmpC inh no detg: -23%; FMDV antiviral: 3.2µM*; AMA1 RON2 block: 21%; AmpC inh detg: 0%

What do the screens show for `Cc1cc(C(=O)N/N=C/c2ccc(Cl)c([N+](=O)[O-])c2)c(C)n1-c1ccc(F)cc1`?
Sm TGR block: -17%; AmpC inh no detg: 16µM*; FMDV antiviral: -32%; AMA1 RON2 block: 8%; AmpC inh detg: -9%

How did O=C(Nc1sc2c(c1C(=O)NC1CCCCC1)CCC2)c1ccco1 do in these assays?
Sm TGR block: inconclusive; FMDV antiviral: -14%; AMA1 RON2 block: 8%; AmpC inh detg: -2%

How did N#CC1=C(N)C(C#N)(C#N)[C@H](c2ccncc2)[C@H]2CC3(CC=C12)OCCO3 do in these assays?
Sm TGR block: 79µM*; AmpC inh no detg: -22%; FMDV antiviral: -2%; AMA1 RON2 block: 9%; AmpC inh detg: inconclusive

Results for CCN(CC)C(=O)c1cccc(-c2csc(C(C)(O)c3cccc(OC)c3)n2)c1 (stereo not given) ?
FMDV antiviral: 35µM*; AMA1 RON2 block: -6%

Results for Cc1ccc(S(=O)(=O)N(C)C(C)CCc2ccco2)cc1 (stereo not given) ?
Sm TGR block: 50µM*; AmpC inh no detg: -26%; FMDV antiviral: -22%; AMA1 RON2 block: 0%; AmpC inh detg: -4%

What do the screens show for `CCOC(=O)N1CCN(C(=O)CCC(=O)c2ccc(OCC)cc2)CC1`?
Sm TGR block: -1%; AmpC inh no detg: 28%; FMDV antiviral: 7%; AMA1 RON2 block: -9%; AmpC inh detg: 1%

What do the screens show for `Cn1c(=O)c2ccccc2n2c(=S)[nH]nc12`?
Sm TGR block: 2%; AmpC inh no detg: -29%; FMDV antiviral: -3%; AMA1 RON2 block: -4%; AmpC inh detg: -2%
